Screening results deposited in PubChem BioAssay by several laboratories.
In the library only some 1.7% were active in any assay of this set; here they are far more common.
Mtb hypoxia rep: inhibitors of hypoxia-regulated fluorescent reporter in Mycobacterium tuberculosis; M. tuberculosis hypoxia-regulated fluorescent reporter, fluorescence; fluorescence inhibition, % (no concentration beside the values); 300,000 compounds, 0.1% hits; AID 1159583; in the data active = fluorescence inhibition mostly above about 23%, no sharp cut-off; inactive = mostly below about 17%
Sa ugtP lethal: kills S. aureus RN4220 lacking UgtP; S. aureus RN4220 ugtP deletion, OD600 growth, 16 h; growth inhibition, % (concentration not given with the values); 330,000 compounds, 0.54% hits; AID 1259309; in the data active = growth inhibition above about 68%;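 also: plate controls were untreated wells for no effect and antibiotic for full effect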
RN4220 kill: S. aureus RN4220 growth inhibition. OD600, 16 h. 330,000 compounds, 0.33% hits. inhibition, % (no concentration beside the values). AID 1259311; in the data active = inhibition above about 85%;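 also: plate controls were untreated cells for no effect and reference antibiotic for full effect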
BH1578 lux ind: quorum light induction in luxS cqsA deficient V. cholerae | 350,000 compounds, 0.16% hits | V. cholerae BH1578 lux reporter, luminescence, 6 h | activation, % at 18.7 µM | AID 588436; in the data active = activation mostly above about 9.7%, no sharp cut-off
CCHF vOTU inh: CCHFV vOTU protease inhibition; Pep-AMC fluorescence; inhibition, % at 11.5 µM; 370,000 compounds, 0.55% hits; AID 651958; in the data active = inhibition above about 30%; also: 0% = vehicle wells with enzyme and 100% = no enzyme wells
PfHsp40 rescue: compounds rescuing yeast from Plasmodium falciparum HSP40 toxicity; growth rescue, % at 12.5 µM; 340,000 compounds, 0.68% hits; AID 504582; S. cerevisiae expressing PfHsp40, growth rescue, ATP luminescence; in the data active = growth rescue above about 28%, passing the limit was not always enough;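 also: yeast W303a lacking pdr1 and pdr3 grown in galactose medium; growth measured after three days at 30 °C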
An asterisk follows results filed as active; i = inactive; . = no result shown.

SMILES	Mtb hypoxia rep	Sa ugtP lethal	RN4220 kill	BH1578 lux ind	CCHF vOTU inh	PfHsp40 rescue
O=[N+]([O-])c1cccc(S(=O)(=O)Nc2ccc(S(=O)(=O)Nc3nccs3)cc2)c1	16	8	6	i	3	-1
COC(=O)c1ccc([C@H](NC(=O)c2ccco2)[C@]2(C)C[C@H]2C2CCCCC2)cc1	.	.	.	0	12	68*
Cc1cc(C)c2c(NC(N)=S)n[nH]c2n1	13	6	6	-2	3	2
COC(/C(=N/O)c1ccc(Cl)cc1)c1ccccc1 (stereo not given)	.	.	.	i	7	122*
CCN(CC)S(=O)(=O)c1ccc(N2CCOCC2)c(NC(=O)C(=O)c2c(-c3ccccc3)cc3ccccn23)c1	17	-14	21	-1	2	130*
Cc1ccc(S(=O)(=O)N2CCN(c3ncnc4scc(-c5ccccc5)c34)CC2)cc1	3	58	91*	i	13	3
FC(F)(F)c1nnc(Nc2ccc(Cl)cc2)s1	13	-29	2	0	-4	1
CCOC(=O)N1CCN(S(=O)(=O)c2ccc(C(=O)NNc3nc4c(C)cccc4s3)cc2)CC1	3	4	1	-1	10	130*
CSc1ccc(C=NNC(=O)c2cccc(O)c2)cc1	.	-1	-4	.	.	.
COc1cccc(C=NNC(=O)CCc2c(C)n[nH]c2C)c1O	10	4	8	.	.	.
Cc1cccc(C)c1OCC(=O)NNC(=S)NC(=O)C1CC1	0	34	62	2	17	83*
COc1ccccc1C(=O)NC(=S)NNC(=O)c1sc2ccccc2c1Cl	-10	98*	100*	0	4	-1
CCCCN1C(Nc2ccccc2)=NCC1Cc1ccccc1 (stereo not given)	9	5	0	.	.	.
C#CC[N+](C)(C)CCCCCCCCCCCC	15	99*	99*	0	24	0
COc1ccc(CCNC(=O)/C=C/c2ccc(S(=O)(=O)N3CCOCC3)cc2)cc1	4	-4	5	0	-7	-1
CCCc1c(C(=O)NN=Cc2c(OC)ccc3ccccc23)nnn1-c1nonc1N	-2	2	7	.	.	.
Cn1cc(C(=O)c2cccc(Cl)c2)cc1/C=N\O	.	.	.	0	4	30*
CC(C)(C)OC(=O)NCCCCC(NC(=O)c1[nH]cnc1C(=O)NC(Cc1ccccc1)C(=O)OCc1ccccc1)C(=O)OC(C)(C)C (stereo not given)	-4	-2	2	.	.	.
COc1ccc(CNC(=O)[C@H](C)NC(=O)C2CCN(C(=O)[C@H](CCSC)NC(=O)OC(C)(C)C)CC2)cc1	.	-5	2	-1	-1	-1
Nc1ccccc1C(=O)NNC1=C(C(=O)C(F)(F)F)CCC1	5	52	-2	-2	-14	0
Cc1sc(NC(=O)C=Cc2ccco2)c(C(=O)OC(C)C)c1C	-1	-13	-3	.	.	.
CCOc1ccc(CCNC(=O)c2ccc(C)c(S(=O)(=O)N3CCOCC3)c2)cc1OCC	15	4	-1	i	2	0
O=C(NCCO)N1c2ccccc2Sc2ccccc21	10	6	5	-1	5	1
C#Cc1ccc(C2C=C(C(=O)N3CCN(Cc4ccccc4)CC3)OC(OCc3ccc(CO)cc3)C2)cc1 (stereo not given)	7	-27	28	.	.	.
COc1cc(N=Nc2ccccc2C(=O)O)ccc1O	48*	0	4	-1	-5	-1
SMILES	Mtb hypoxia rep	Sa ugtP lethal	RN4220 kill	BH1578 lux ind	CCHF vOTU inh	PfHsp40 rescue
CCCC(CN1CCCC1CN1C(N)=NCC1Cc1ccccc1)N1CC(Cc2ccccc2)N(CCCC2CCCC2)C1=N (stereo not given)	.	101*	101*	.	.	.
Oc1ccccc1C=NNc1cc(N2CCCC2)nc(N2CCCC2)n1	-16	-9	8	.	.	.
COc1ccc(Br)cc1C=Nn1nnnc1N	1	-2	4	.	.	.
CC(C)C(CN1CCCC1CN1C(N)=NCC1Cc1ccccc1)N1CC(Cc2ccccc2)N(CCc2ccc(Cl)c(Cl)c2)C1=N (stereo not given)	.	100*	101*	.	.	.
COC(=O)c1ccccc1NC1=C/C(=N\S(=O)(=O)c2ccc(C(=O)O)cc2)c2ccccc2C1=O	6	-7	16	0	.	17
Clc1ccc(CCC(Cn2ccnc2)Sc2c(Cl)cccc2Cl)cc1 (stereo not given)	.	98*	99*	1	3	120*
Cc1ccc(Nc2c(-c3ccccn3)nc3cc(C)ccn23)cc1	23	100*	100*	0	-11	0
C[C@H]1[C@H](OC(=O)CCC(=O)NCc2ccc(C(=O)O)cc2)O[C@@H]2O[C@@]3(C)CC[C@H]4[C@H](C)CC[C@@H]1C24OO3	.	.	.	0	.	188*
COc1ccc(C(c2c(O)ccc3ccccc23)N2CCOCC2)c(OC)c1 (stereo not given)	.	.	.	.	3	410*
Cn1c(O)c(C=NNC(=O)c2cc3ccccc3cc2O)c2ccccc21	14	93*	31	.	.	.
COc1ccc(C#Cc2c(-c3ccccc3)n(C)c3ccccc23)cc1	10	-7	3	-1	4	-1
O=C(O)C1Cc2[nH]cnc2C(c2ccc(F)cc2)N1 (stereo not given)	10	5	3	i	-1	61*
O=C(NC(=S)NNC(=O)[C@H]1C[C@@H]1c1ccccc1)c1cccc(F)c1	0	14	36	2	10	49*
CC1=C(C(=O)OCc2ccc([N+](=O)[O-])cc2)N2C(=O)C(NC(=O)Cc3ccccc3)C2SC1 (stereo not given)	0	0	2	0	-5	-1
O=C(NCc1cccc(Cl)c1)c1cccc(S(=O)(=O)N2CCCCC2)c1	29*	-3	3	-2	7	1
COc1ccccc1C(=O)Nc1ccc(C)cc1C(=O)c1ccccc1	11	93*	-3	0	10	1
Cc1ccc(CSC(Nc2ccc(F)cc2)=C(C#N)C#N)cc1	0	97*	97*	0	-1	0
O=[N+]([O-])c1ccccc1C=NNC1=NCCN1	-12	2	2	.	.	.
C[N+]([O-])=CC1C(=O)CCCC1=O	7	-7	2	.	.	.
CCC(C)C1NC(=O)C(CC(C)C)NC(=O)C(Cc2ccccc2)NC(=O)C(Cc2ccccc2)NC(=O)C2CCCN2C(=O)C2CCCN2C(=O)C(C(C)C)NC(=O)C(CC(C)C)NC(=O)C(C(C)CC)NC1=O (stereo not given)	-4	25	13	.	.	.
Cc1cccc(COC(=O)CCCNC(=O)c2ccc(Cl)cc2)c1	4	3	3	i	1	77*
Cc1ccccc1Nc1ncc(C#N)c(N)n1	9	3	2	i	-7	.
CC(=O)NC1C(O)C=C(C(=O)O)OC1C(O)C(O)CO (stereo not given)	-4	-3	2	.	.	.
O=C(COC(=O)c1cc(Cl)nc(Cl)c1)NCCc1ccc(F)cc1	26*	1	3	i	2	0
